The list is not random: actives were taken first. Their share in the collection is about 2.7%.
KDM5B inh: KDM5B demethylase inhibition; KDM5B demethylase, FDH-coupled NADH fluorescence (FDH is formaldehyde dehydrogenase); Potency, µM (doses to about 57.7 µM), usual class: inhibitors; hit rate 2.6% among 220,000; active = well fitted inhibition curve with a large enough effect; inconclusive = small, poorly fitted or top-dose-only effect; inactive = no such curve, though single readings can be large or run the other way; also: potency is read from the fitted curve at half-maximal effect; 0% is about no effect; nearly all actives have a fitted effect of over 70% in size
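KDM5BΔAP (200 nM final) in 50 mM HEPES pH 7.5, 0.01% Tween-20 was preincubated 10 min at RT with compound over a concentration range. Substrate mix (H3K4me3 12.5 µM, α-KG 25 µM, Fe²⁺, ascorbate, NAD⁺, FDH) was added, and NADH fluorescence change over 30 min gave dose-response curves.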
IP6K1 inh: IP6K1 kinase inhibition; IP6K1 kinase, ADP-Glo luminescence, 2 h; stronger effect = lower value; activity change, % (series mostly up to about 58 µM); hit rate 0.81% among 140,000; AID 1645851; in the data active = activity change below about -25%; also: % is scaled to controls: 0 for no effect and ±100 for the full control effect
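ADP-Glo luminescence measures ADP made by human IP6K1 during a 2 h RT reaction with ATP/IP6 (mix at 1.3 mM/130 uM); top library doses 57.5 and 19.1 uM final.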
Starred values were filed as active, the others as inactive; i = inactive; u = inconclusive; x = no result shown.

SMILES | KDM5B inh | IP6K1 inh
COc1ccc(-c2ccnc(N[C@H]3CO[C@H]4[C@@H]3OC[C@@H]4NC(=O)c3ccc4c(c3)OCO4)n2)cc1 | i | -19
CCOCCn1c(-n2nc(C)cc2C)nc2c1c(=O)n(CCOC)c(=O)n2C | i | x
Cn1nccc1CN1CCC2(COc3ccccc3C(=O)N2)C1 (configuration not stated) | u | 11
COCc1ccc2c(c1)c(OC(C)(C)C(=O)NCC1CC1)nn2Cc1ccccc1 | 32µM* | 10
COc1ccc(OC)c(NC(=O)c2c(C)oc3ccn(Cc4cccc(F)c4)c(=O)c23)c1 | 25µM* | 6
CC(C)c1cc(NCCC(=O)NC2CCCCC2)n2nccc2n1 | u | 3
Cn1nc(C2CCNC2)c2c(C(=O)NCC(F)(F)F)cc(C3CC3)nc21 (configuration not stated) | u | 15
Cc1ccsc1C(=O)NC1CCc2nn(CC3CC3)c(=O)n2CC1 (configuration not stated) | i | -6
O=C(c1ccc(F)cc1Cl)N1CCC(CCc2ccc(O)cc2)CC1 | i | x
O=C(Cc1ccccc1F)N1CC(Oc2ccc(-c3noc(-c4cccnc4)n3)cc2)C1 | u | 4
O=C(NCC1CC1)c1nc2sccn2c1-c1ccccc1 | x | -3
CC(C)CCN1CCC2(CC1)CC(=O)N(c1ccccc1)c1ccccc1O2 | i | -3
O=C(NCc1ccncc1)c1ccc(-c2ccc(N3CCCCC3)nc2)cc1 | u | -11
c1ccc(Nc2cc3c(cn2)CN(Cc2c[nH]c4ccccc24)CCN3)cc1 | u | -23
COc1cc(OC)cc(C(=O)NC2CCN(c3cc(-c4cccs4)[nH]n3)C2)c1 (configuration not stated) | 3.5µM* | -5
CC(SC(C)c1ccc(F)cc1)C(=O)NC(N)=O (configuration not stated) | i | x
O=C(Nc1ccc(F)cc1)c1ccn2cncc2c1 | 35µM* | 3
Cc1cc(F)ccc1NC(=O)C1CCN(c2cnc3ccccc3n2)CC1 | i | x
Cc1noc(C)c1[S+](=O)([O-])N1CCN(Cc2ccccc2-c2cccnc2)CC1 | x | 14
COc1ccc(C(=O)N[C@@H]2CN(c3ncccn3)C[C@H]2CN(C)C)cc1F | 25µM* | 5
COc1ncccc1-c1nc(N2CCOCC2)cc2c1CN(CC(F)(F)F)C2=O | u | 16
COc1ccccc1-c1nnc2ccc(C(=O)NCc3ccc(Cl)cc3)cn12 | x | 3
CN1Cc2c(cc(N3CCOCC3)nc2-c2ccccc2OC(F)(F)F)C1=O | 35µM* | 5
CS(=O)(=O)NCCCNC(=O)c1cnc2ccccc2n1 | i | x
CCN(Cc1ccco1)C(=O)[C@@H]1CN(c2ncccn2)C[C@H]1COC | u | 2
SMILES | KDM5B inh | IP6K1 inh
CCc1noc(-c2ccn3c(CNC(=O)c4ccc(C(C)(C)C)cc4)nnc3c2)n1 | u | 35
O=C(Nc1ccccc1)c1nc2c(o1)CCN(Cc1ccc(F)cc1)CC2 | u | 6
COCCN1CCOc2nc(-c3cc(F)ccc3OC)ncc2C1=O | 32µM* | -11
CCOC(=O)/C(C#N)=C\NC(C)=O | i | x
CC(=O)Nc1ccc(CN2CCn3c(nnc3C3CCNCC3)C2)cc1 | 13µM* | 4
CCN1CCC2(CC1)Oc1ccccc1C1CC(c3ccccc3Cl)=NN12 (configuration not stated) | i | x
COc1ccc(CC2CCOC3(CCN(C(=O)c4ccco4)CC3)C2)cc1 (configuration not stated) | x | 18
Cc1noc(-c2ccc3c(c2)OCO3)c1C(=O)NCc1cccc(Cl)c1 | 32µM* | 1
COc1cc(-c2nc(-c3c(C)noc3C)cc3c2cc(C)n3C)ccn1 | i | -19
CCN(CC)CC(=O)N1CCC(C(=O)Nc2ccc(-c3nc4ccccc4o3)cc2)CC1 | 28µM* | 11
O=C(Cn1nc(Cl)nc1Cl)c1ccc(Cl)cc1 | i | x
Cc1ccccc1CS(=O)Cc1c(F)cccc1Cl (configuration not stated) | i | x
O=C(Cc1cccc(C(F)(F)F)c1)N1CCN(c2nnc3ccc(Cl)cn23)CC1 | 25µM* | 4
O=C(c1nnn2c1COC(c1ccccc1)C2)N1CCN(C(=O)c2cccc3[nH]ccc23)CC1 (configuration not stated) | 28µM* | -2
CCCCCCCCCCCCS(=O)C1CCCCC1OC(C)=O (configuration not stated) | i | x
CCN(CC)CCNC(=O)C(=O)Nc1cccc(N2CCCS2(=O)=O)c1 | i | x
O=C(Cn1c(=O)oc2ccccc21)N1CCC2(CC1)NCCc1c2[nH]c2ccccc12 | i | 43
CN1[C@@H](CCC(=O)N2CCN(c3ccccn3)CC2)CNC(=O)[C@@H]2[C@H]1CCN2Cc1ccc(O)cc1 | 32µM* | 2
CN(CC(=O)NC1(C#N)CCCCC1)Cc1ccc(C(F)(F)F)cc1 | i | x
CCCNC(=O)N1CCN2C(=O)c3cc(-c4ccccc4F)ccc3NC(=O)[C@@H]2C1 | u | 0
CN(CCC(O)c1ccccc1)c1nccc(-c2cccnc2)n1 (configuration not stated) | 28µM* | 2
